Measurements from PubChem BioAssay (Tox21).
Records with an inconclusive call do not appear. Active and inactive are the calls of the source. Calls come from the whole dose curve; as a rule, active = well fitted curve in the direction sought with a large enough effect in the repeat runs; inconclusive = weak or mixed curves; inactive = no such curve, though single readings can be large; an effect the other way counts as inactive or inconclusive.

Key:
[1] = Human pregnane X receptor (PXR) small molecule agonists, qHTS cell viability counter screen (AID 1346977); note: nearly all actives have a fitted effect of over 50% in size; note: potency is the fitted concentration of half-maximal effect
How it was run: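 Cytotoxicity counter screen run in the same wells as the PXR luciferase assay, using PXR-Luc HepG2 cells in charcoal-stripped serum medium. Viability: CellTiter-Fluor fluorescence after 24hr compound treatment.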

[2] = Caspase-3/7 induction in HepG2 cells by small molecules, qHTS assay (AID 1346978); note: nearly all actives have a fitted effect of over 15% in size
How it was run: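 Wild-type HepG2 cells (2,000/well) were settled 5 h at 37 C, 5% CO2, then exposed to compounds in DMSO for 17 h. Caspase-3/7 activity was read by luminescence 30 min after adding Caspase-Glo 3/7 reagent at room temperature.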

[3] = Caspase-3/7 induction in CHO-K1 cells by small molecules, qHTS cell viability counter screen (AID 1346979); note: nearly all actives have a fitted effect of over 35% in size; note: potency is the fitted concentration of half-maximal effect
How it was run: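 Cytotoxicity counter screen run in parallel with the caspase-3/7 assay: CHO-K1 cells, 16hr compound treatment at 37C, then CellTiter-Fluor for 1hr before fluorescence reading.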

[4] = Caspase-3/7 induction in CHO-K1 cells by small molecules, qHTS assay (AID 1346980); note: nearly all actives have a fitted effect of over 15% in size
How it was run: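 Wild-type cells were seeded at 1,500 per well and settled 5 hr at 37 C, 5% CO2, then exposed to DMSO-dissolved compounds for 17 hr. Caspase-Glo 3/7 reagent was added, and luminescence was read after 30min at room temperature.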

[5] = target: Nuclear receptor subfamily 1 group I member 2 (Homo sapiens) (UniProt O75469); experiment: Human pregnane X receptor (PXR) small molecule agonists, qHTS assay (AID 1346982); note: nearly all actives have a fitted effect of over 35% in size; note: potency is the fitted concentration of half-maximal effect
How it was run: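 Agonist mode qHTS: PXR-Luc HepG2 cells plated 5 hr before DMSO-dissolved compounds were pinned in, cultured 24 hr at 37 C, 5% CO2; ONE-Glo luminescence readout.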

[6] = target: Cytochrome P450 2D6 (Homo sapiens) (UniProt P10635); experiment: Cytochrome P450 Family 2 Subfamily D Member 6 (CYP2D6) small molecule antagonists: luciferase reporter qHTS assay (AID 1671196); note: nearly all actives have a fitted effect of over 50% in size; note: potency is the fitted concentration of half-maximal effect; for activity change, negative = inhibition: series mostly up to about 120 µM
How it was run: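 P450-Glo format: CYP2D6 converts a proluciferin substrate to luciferin in an NADPH-driven reaction lasting 1 h at room temperature. Light output, proportional to CYP2D6 activity, reflects interference by test chemicals.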

[7] = target: Cytochrome P450 2C19 (Homo sapiens) (UniProt P33261); experiment: Cytochrome P450 Family 2 Subfamily C Member 19 (CYP2C19) small molecule antagonists: luciferase reporter qHTS assay (AID 1671197); note: nearly all actives have a fitted effect of over 65% in size; note: potency is the fitted concentration of half-maximal effect; for activity change, negative = inhibition: series mostly up to about 120 µM
How it was run: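 Luminescent readout of CYP2C19 activity: luciferin product detected 20 min after adding detection reagent. Before that, compound and enzyme-substrate mix preincubated 10 min at room temperature; NADPH-regenerating system started a 1 h, 37C reaction. Ketoconazole as positive control.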

[8] = target: Cytochrome P450 2C9 (Homo sapiens) (UniProt P11712); experiment: Cytochrome P450 Family 2 Subfamily C Member 9 (CYP2C9) small molecule antagonists: luciferase reporter qHTS assay (AID 1671198); note: nearly all actives have a fitted effect of over 50% in size; note: potency is the fitted concentration of half-maximal effect; for activity change, negative = inhibition: series mostly up to about 120 µM
How it was run: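 CYP2C9 activity was measured with a P450-Glo proluciferin substrate. Enzyme–substrate mix was held with compound for 10 min at room temperature, then NADPH regeneration solution was added for 1 h at 37C. Luciferin product was read as luminescence.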

[9] = target: Cytochrome P450 1A2 (Homo sapiens) (UniProt P05177); experiment: Cytochrome P450 Family 1 Subfamily A Member 2 (CYP1A2) small molecule antagonists: luciferase reporter qHTS assay (AID 1671199); note: nearly all actives have a fitted effect of over 50% in size; note: potency is the fitted concentration of half-maximal effect; for activity change, negative = inhibition: series mostly up to about 120 µM
How it was run: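 Inhibition of CYP1A2 conversion of proluciferin to luciferin, detected by luminescence. Reaction run 1 h at room temperature with NADPH regeneration after brief compound preincubation.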

[10] = target: Voltage-gated inwardly rectifying potassium channel KCNH2 (Homo sapiens) (UniProt Q12809); experiment: Human Ether-a-go-go-Related Gene (hERG) channel small molecule antagonists: fluorescence cell-based qHTS assay (AID 1671200)
How it was run: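 Fluorescence at 540 nm emission (480 nm excitation) was recorded kinetically for 2 min at 1-second intervals once the thallium-containing stimulus reached cells previously loaded with FluxOR II dye.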

[11] = target: Cytochrome P450 3A4 (Homo sapiens) (UniProt P08684); experiment: Cytochrome P450 Family 3 Subfamily A Member 4 (CYP3A4) small molecule antagonists: luciferase reporter qHTS assay (AID 1671201); note: nearly all actives have a fitted effect of over 50% in size; note: potency is the fitted concentration of half-maximal effect; for activity change, negative = inhibition: series mostly up to about 120 µM
How it was run: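 qHTS, 1536-well. CYP3A4 + proluciferin substrate, cpd 10 min RT → NADPH regen 1 h RT → detection reagent 20 min → luminescence (RLU). Ketoconazole positive control.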

[12] = Caspase-3/7 induction in HepG2 cells by small molecules, qHTS cell viability counter screen (AID 1346981); note: nearly all actives have a fitted effect of over 30% in size; note: potency is the fitted concentration of half-maximal effect; for activity change, negative = cytotoxicity: series mostly up to about 92 µM
How it was run: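 Steps: seed 2,000 HepG2 cells per well; incubate 5 hr at 37 C; pin-add compounds in DMSO; incubate 16 hr; add CellTiter-Fluor; after 1 hr at 37 C and 5% CO2, read fluorescence.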
% is set by controls: 0 for no effect and ±100 for the full control effect.

Cytochrome P450 1A2 (Homo sapiens), sequence (P05177 whole entry, looked up): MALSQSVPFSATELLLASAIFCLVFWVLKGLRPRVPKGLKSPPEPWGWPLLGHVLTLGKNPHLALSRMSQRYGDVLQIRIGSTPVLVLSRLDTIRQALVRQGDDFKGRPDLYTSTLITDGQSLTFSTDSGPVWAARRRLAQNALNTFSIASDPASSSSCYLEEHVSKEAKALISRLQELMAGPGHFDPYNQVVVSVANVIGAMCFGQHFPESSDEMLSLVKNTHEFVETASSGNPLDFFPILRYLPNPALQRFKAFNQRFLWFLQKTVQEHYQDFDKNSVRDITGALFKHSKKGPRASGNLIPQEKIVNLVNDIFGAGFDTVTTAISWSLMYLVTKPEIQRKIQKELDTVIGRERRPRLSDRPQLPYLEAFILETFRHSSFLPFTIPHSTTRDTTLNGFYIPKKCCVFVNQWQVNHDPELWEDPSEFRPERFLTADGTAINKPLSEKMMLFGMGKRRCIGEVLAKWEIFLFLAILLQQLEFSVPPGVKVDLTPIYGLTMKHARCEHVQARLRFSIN
Cytochrome P450 2D6 (Homo sapiens), sequence (P10635 whole entry, looked up): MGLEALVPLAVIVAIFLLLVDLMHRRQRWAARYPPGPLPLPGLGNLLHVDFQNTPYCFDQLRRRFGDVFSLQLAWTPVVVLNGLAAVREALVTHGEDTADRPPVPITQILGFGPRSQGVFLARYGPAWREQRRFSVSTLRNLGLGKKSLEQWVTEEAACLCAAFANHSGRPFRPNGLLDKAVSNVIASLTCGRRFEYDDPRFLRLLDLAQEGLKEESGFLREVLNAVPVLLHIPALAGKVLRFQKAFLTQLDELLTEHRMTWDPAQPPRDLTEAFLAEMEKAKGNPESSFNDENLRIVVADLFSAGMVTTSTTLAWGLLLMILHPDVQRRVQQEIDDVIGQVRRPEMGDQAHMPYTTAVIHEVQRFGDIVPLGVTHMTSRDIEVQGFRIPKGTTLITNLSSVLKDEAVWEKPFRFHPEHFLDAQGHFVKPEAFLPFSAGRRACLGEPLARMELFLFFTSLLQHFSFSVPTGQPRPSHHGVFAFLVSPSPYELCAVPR
Cytochrome P450 3A4 (Homo sapiens), sequence (P08684 whole entry, looked up): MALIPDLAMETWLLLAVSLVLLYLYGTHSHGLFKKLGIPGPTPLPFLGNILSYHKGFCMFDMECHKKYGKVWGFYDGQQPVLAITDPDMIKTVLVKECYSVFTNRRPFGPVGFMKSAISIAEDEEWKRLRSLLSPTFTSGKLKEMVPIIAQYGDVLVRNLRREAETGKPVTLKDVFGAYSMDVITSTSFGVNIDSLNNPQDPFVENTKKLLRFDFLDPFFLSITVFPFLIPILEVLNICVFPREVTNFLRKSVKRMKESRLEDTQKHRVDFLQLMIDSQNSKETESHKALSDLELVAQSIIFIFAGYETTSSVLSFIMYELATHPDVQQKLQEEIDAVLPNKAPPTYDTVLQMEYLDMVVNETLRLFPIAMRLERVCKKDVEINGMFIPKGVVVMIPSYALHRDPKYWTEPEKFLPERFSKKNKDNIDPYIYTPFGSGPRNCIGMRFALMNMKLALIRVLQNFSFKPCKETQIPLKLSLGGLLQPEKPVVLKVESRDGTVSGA
Cytochrome P450 2C9 (Homo sapiens), sequence (P11712 whole entry, looked up): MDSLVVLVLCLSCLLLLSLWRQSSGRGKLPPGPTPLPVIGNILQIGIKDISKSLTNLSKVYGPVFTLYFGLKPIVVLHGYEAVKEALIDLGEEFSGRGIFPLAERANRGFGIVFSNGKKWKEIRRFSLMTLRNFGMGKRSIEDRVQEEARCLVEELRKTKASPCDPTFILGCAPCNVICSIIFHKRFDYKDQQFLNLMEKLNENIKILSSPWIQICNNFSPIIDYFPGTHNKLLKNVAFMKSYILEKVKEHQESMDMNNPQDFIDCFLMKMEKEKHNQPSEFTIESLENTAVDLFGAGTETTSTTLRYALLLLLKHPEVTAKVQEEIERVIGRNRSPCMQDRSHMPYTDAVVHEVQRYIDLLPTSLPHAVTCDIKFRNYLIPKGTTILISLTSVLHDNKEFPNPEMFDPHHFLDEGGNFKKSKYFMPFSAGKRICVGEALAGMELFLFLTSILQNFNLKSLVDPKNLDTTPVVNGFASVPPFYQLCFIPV
Voltage-gated inwardly rectifying potassium channel KCNH2 (Homo sapiens), sequence (Q12809 whole entry, looked up): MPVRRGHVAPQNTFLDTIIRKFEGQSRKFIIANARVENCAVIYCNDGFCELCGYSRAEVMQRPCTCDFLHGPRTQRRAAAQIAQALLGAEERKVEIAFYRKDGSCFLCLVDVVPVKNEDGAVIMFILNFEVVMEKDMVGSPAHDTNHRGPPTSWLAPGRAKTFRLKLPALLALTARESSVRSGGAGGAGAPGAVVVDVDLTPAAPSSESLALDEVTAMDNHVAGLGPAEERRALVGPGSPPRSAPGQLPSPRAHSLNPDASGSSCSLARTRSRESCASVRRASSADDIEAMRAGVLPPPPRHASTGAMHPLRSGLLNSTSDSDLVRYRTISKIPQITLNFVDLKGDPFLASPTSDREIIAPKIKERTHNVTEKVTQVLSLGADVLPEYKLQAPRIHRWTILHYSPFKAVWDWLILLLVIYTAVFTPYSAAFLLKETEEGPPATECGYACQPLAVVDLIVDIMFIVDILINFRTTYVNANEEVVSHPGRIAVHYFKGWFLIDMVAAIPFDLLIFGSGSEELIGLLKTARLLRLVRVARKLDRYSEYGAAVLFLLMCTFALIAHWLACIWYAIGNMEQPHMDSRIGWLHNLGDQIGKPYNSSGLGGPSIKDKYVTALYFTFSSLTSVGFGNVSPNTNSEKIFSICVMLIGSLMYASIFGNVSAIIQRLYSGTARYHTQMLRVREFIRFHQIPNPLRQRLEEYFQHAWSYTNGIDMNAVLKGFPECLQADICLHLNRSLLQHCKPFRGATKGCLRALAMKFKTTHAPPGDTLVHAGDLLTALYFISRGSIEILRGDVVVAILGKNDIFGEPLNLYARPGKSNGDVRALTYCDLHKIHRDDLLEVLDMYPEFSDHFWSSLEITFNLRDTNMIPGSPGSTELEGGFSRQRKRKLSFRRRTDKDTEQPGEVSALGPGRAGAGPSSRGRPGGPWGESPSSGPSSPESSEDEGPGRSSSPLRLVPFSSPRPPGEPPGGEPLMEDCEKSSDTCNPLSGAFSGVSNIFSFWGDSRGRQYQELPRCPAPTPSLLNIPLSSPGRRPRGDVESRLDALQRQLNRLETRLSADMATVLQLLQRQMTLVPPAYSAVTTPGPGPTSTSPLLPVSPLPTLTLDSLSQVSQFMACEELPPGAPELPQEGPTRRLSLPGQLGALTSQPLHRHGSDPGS
Cytochrome P450 2C19 (Homo sapiens), sequence (P33261 whole entry, looked up): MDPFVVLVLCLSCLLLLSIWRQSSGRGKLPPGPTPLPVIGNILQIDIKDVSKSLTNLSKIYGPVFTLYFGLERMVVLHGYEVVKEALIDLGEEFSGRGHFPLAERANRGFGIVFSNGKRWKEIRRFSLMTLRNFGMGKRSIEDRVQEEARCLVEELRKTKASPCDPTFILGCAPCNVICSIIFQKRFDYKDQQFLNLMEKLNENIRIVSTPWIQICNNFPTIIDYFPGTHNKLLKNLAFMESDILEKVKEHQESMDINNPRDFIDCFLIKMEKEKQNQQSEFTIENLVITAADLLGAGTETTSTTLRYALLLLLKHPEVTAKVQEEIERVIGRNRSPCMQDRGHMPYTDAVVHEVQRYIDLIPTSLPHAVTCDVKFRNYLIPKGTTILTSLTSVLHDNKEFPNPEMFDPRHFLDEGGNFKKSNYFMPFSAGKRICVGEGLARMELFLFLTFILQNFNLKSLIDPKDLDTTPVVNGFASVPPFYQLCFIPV
Nuclear receptor subfamily 1 group I member 2 (Homo sapiens), sequence (O75469 whole entry, looked up): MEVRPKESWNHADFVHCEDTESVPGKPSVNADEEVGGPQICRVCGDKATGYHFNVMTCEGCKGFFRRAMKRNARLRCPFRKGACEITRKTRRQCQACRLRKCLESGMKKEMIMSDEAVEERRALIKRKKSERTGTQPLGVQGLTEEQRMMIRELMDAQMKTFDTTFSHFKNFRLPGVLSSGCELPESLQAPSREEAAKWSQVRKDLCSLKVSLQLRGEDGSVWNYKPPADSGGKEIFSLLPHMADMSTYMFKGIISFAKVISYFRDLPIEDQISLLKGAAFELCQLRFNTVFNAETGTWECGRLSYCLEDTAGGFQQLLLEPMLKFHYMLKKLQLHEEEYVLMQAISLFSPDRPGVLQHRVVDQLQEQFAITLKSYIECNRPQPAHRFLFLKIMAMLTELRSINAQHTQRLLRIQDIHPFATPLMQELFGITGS

O=c1[nH][nH]c(=O)c2cc([N+](=O)[O-])ccc12
inactive: Potency [1] | Potency [2] | Potency [3] | outcome [4] | Potency [5] | Potency [6] | Potency [7] | Potency [8] | Potency [9] | Potency [10] | Potency [11]

CCCCCC
inactive: Potency [1] | Potency [2] | Potency [3] | outcome [4] | Potency [12] | Potency [10]

CCCCOC(=O)CCCCC(=O)OCCCC
active: Potency [7] 35.6 µM | Potency [8] 11.2 µM | Potency [9] 31.7 µM
inactive: Potency [1] | Potency [2] | Potency [3] | outcome [4] | Potency [12] | Potency [10] | Potency [11]

Cc1oc(=O)oc1COC(=O)[C@@H]1N2C(=O)[C@@H](NC(=O)[C@H](N)c3ccccc3)[C@H]2SC1(C)C
inactive: Potency [1] | Potency [2] | Potency [3] | outcome [4] | Potency [12] | Potency [6] | Potency [9] | Potency [10]

CC1=CC[C@@H]2C[C@H]1C2(C)C
inactive: activity change, negative = cytotoxicity [1] 1.01% [at 19 µM] | caspase activation [2] -0.809% [at 19 µM] | activity change, negative = cytotoxicity [3] -0.814% [at 19 µM] | caspase-3/7 activation [4] 0.0875% [at 19 µM] | activity change, negative = cytotoxicity [12] -0.185% [at 19 µM] | activity change, negative = inhibition [6] -8.83% [at 23.6 µM] | activity change, negative = inhibition [7] -6.89% [at 23.6 µM] | activity change, negative = inhibition [9] -16.3% [at 23.6 µM] | activity change, negative = inhibition [10] -0.97% [at 15.8 µM]

OCC(CO)n1cnc(-c2ccc(F)cc2)c1-c1ccnc(Oc2ccccc2)n1
active: Potency [7] 31.7 µM | Potency [8] 35.6 µM
inactive: Potency [1] | Potency [2] | Potency [3] | outcome [4] | Potency [12] | Potency [9] | Potency [10] | Potency [11]

O=C(O)c1ccc(O)cc1O
inactive: Potency [1] | Potency [2] | Potency [3] | outcome [4] | Potency [12] | Potency [6] | Potency [8] | Potency [9] | Potency [10] | Potency [11]

Cc1cccc2sc(N)nc12
inactive: Potency [1] | Potency [2] | Potency [3] | outcome [4] | Potency [12] | Potency [8] | Potency [10] | Potency [11]
active: Potency [7] 22.7 µM | Potency [9] 18.1 µM

CCN(CC)CCNC(=O)c1cc(Cl)c(N)cc1OC
inactive: Potency [1] | Potency [2] | Potency [3] | outcome [4] | Potency [12] | Potency [7] | Potency [8] | Potency [9] | Potency [10]

CCN(Cc1cccc(S(=O)(=O)O)c1)c1ccc(C(=C2C=CC(=[N+](CC)Cc3cccc(S(=O)(=O)O)c3)C=C2)c2ccc(O)cc2S(=O)(=O)[O-])cc1
inactive: Potency [2] | outcome [4] | Potency [10]
active: Potency [1] 18.6 µM | Potency [3] 18.6 µM | Potency [12] 16.6 µM | Potency [6] 19.3 µM | Potency [8] 6.83 µM | Potency [9] 17.2 µM | Potency [11] 19.3 µM

CCOC(=O)N1CCC(Nc2ccc(Cl)cc2N)CC1
active: Potency [7] 4.36 µM | Potency [8] 8.71 µM
inactive: Potency [1] | Potency [2] | Potency [3] | outcome [4] | Potency [12] | Potency [9] | Potency [10] | Potency [11]

CC(=O)NCCO
inactive: Potency [1] | Potency [2] | Potency [3] | outcome [4] | Potency [12] | Potency [6] | Potency [7] | Potency [9] | Potency [10]

O=C(NS(=O)(=O)/C=C/c1ccccc1)c1ccc(F)cc1Cl
active: Potency [8] 10 µM
inactive: Potency [1] | Potency [2] | Potency [3] | outcome [4] | Potency [12] | Potency [6] | Potency [7] | Potency [9] | Potency [10] | Potency [11]

COc1ccc(-c2cc(=S)ss2)cc1
inactive: Potency [1] | Potency [2] | outcome [4] | Potency [12] | Potency [10]
active: Potency [3] 29.8 µM | Potency [7] 9.77 µM | Potency [8] 12.3 µM | Potency [9] 0.911 µM

CC(=O)C(=O)CC(C)C
inactive: Potency [1] | Potency [2] | Potency [3] | outcome [4] | Potency [12] | Potency [6] | Potency [10] | Potency [11]
active: Potency [7] 35.4 µM

CC1CCCC(=O)C1=O (stereo unspecified)
inactive: Potency [1] | Potency [2] | Potency [3] | outcome [4] | Potency [12] | Potency [6] | Potency [7] | Potency [8] | Potency [9] | Potency [10] | Potency [11]

CCC(CO)(CO)[N+](=O)[O-]
inactive: Potency [2] | Potency [3] | outcome [4] | Potency [12] | Potency [5] | Potency [6] | Potency [7] | Potency [8] | Potency [9] | Potency [10] | Potency [11]

CC/C=C\C/C=C\C/C=C\CCCCCCCC(=O)OCC
active: Potency [7] 64.8 µM | Potency [8] 40.9 µM | Potency [11] 72.7 µM
inactive: Potency [1] | Potency [2] | Potency [12] | Potency [10]

Nc1cccc2c(N)cccc12
inactive: outcome [4] | Potency [10]
active: Potency [1] 5.45 µM | Potency [12] 61.1 µM | Potency [5] 17.2 µM | Potency [6] 2.38 µM | Potency [7] 7.96 µM | Potency [8] 9.2 µM | Potency [9] 3.72 µM

O=C(O)c1cccc(Oc2ccccc2)c1
inactive: Potency [1] | Potency [2] | outcome [4] | Potency [12] | Potency [5] | Potency [6] | Potency [7] | Potency [9] | Potency [10] | Potency [11]

CCCOC(=O)c1c(Cl)c(Cl)c(Cl)c(Cl)c1C(=O)OCCC
inactive: Potency [1] | Potency [2] | Potency [12] | Potency [10]
active: Potency [5] 17.2 µM | Potency [8] 17.8 µM | Potency [9] 2.24 µM
